Legend:
Experiment in all cases: PBM binding z-score (relative to random genomic background probes); higher = stronger binding; sequences stand for … in GC…GCGATTGACAGCGTAGAATGAAGG
[1] = tested on: FXR:RXRa (NR concentration 270 nM, RXRa partner concentration 90 nM)
Procedure, shortened: (§1)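 Custom Agilent 4×180K protein-binding microarrays carried double-stranded probes, each with a 34-nt variable region. These regions held direct-repeat seeds, single-nucleotide variants, half-site ablations and random human genomic background sequences. Ligand-free nuclear receptor dimers were incubated on the arrays for 1 h, antibodies against each partner (one per run) detected binding, and scanned fluorescence was regression-normalized. Binding z-scores take the random background probes as reference.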

[2] = tested on: LXRa:RXRa (NR concentration 270 nM, RXRa partner concentration 90 nM)
Procedure, shortened: as §1

[3] = tested on: LXRa homodimer (NR concentration 270 nM)
Procedure, shortened: as §1

[4] = tested on: LXRb:RXRa (NR concentration 270 nM, RXRa partner concentration 90 nM)
Procedure, shortened: as §1

[5] = tested on: LXRb homodimer (NR concentration 270 nM)
Procedure, shortened: as §1

[6] = tested on: PPARa:RXRa (NR concentration 270 nM, RXRa partner concentration 90 nM)
Procedure, shortened: as §1

[7] = tested on: PPARg:RXRa (NR concentration 180 nM, RXRa partner concentration 90 nM)
Procedure, shortened: as §1

[8] = tested on: PPARg:RXRa 270nM:90nM, anti-RXR (NR concentration 270 nM, RXRa partner concentration 90 nM)
Procedure, shortened: as §1

[9] = tested on: PPARg:RXRa 30nM:10nM, anti-RXR (NR concentration 30 nM, RXRa partner concentration 10 nM)
Procedure, shortened: as §1

[10] = tested on: PPARg:RXRa 90nM:30nM, anti-RXR (NR concentration 90 nM, RXRa partner concentration 30 nM)
Procedure, shortened: as §1

[11] = tested on: PPARg:RXRa DBDmut IVT, anti-RXR (DBD mutation: RXRa K156A/R161A, NR concentration 270 nM, RXRa partner concentration 90 nM)
Procedure, shortened: as §1

[12] = tested on: PPARg:RXRa IVT, anti-PPARg (NR concentration 270 nM, RXRa partner concentration 90 nM)
Procedure, shortened: as §1

[13] = tested on: PPARg DBDmut:RXRa IVT, anti-PPARg (DBD mutation: PPARg1 K132A/R137A, NR concentration 270 nM, RXRa partner concentration 90 nM)
Procedure, shortened: as §1

[14] = tested on: PPARg DBDmut IVT, anti-PPARg (DBD mutation: PPARg1 K132A/R137A, NR concentration 270 nM)
Procedure, shortened: as §1

[15] = tested on: PPARg homodimer (NR concentration 180 nM)
Procedure, shortened: as §1

[16] = tested on: PXR:RXRa (NR concentration 270 nM, RXRa partner concentration 90 nM)
Procedure, shortened: as §1

[17] = tested on: PXR homodimer (NR concentration 270 nM)
Procedure, shortened: as §1

[18] = tested on: RARa:RXR (NR concentration 270 nM, RXRa partner concentration 90 nM)
Procedure, shortened: as §1

[19] = tested on: RARa homodimer (NR concentration 270 nM)
Procedure, shortened: as §1

[20] = tested on: RARb:RXRa (NR concentration 270 nM, RXRa partner concentration 90 nM)
Procedure, shortened: as §1

| Sequence | PBM binding z-score [1] | PBM binding z-score [2] | PBM binding z-score [3] | PBM binding z-score [4] | PBM binding z-score [5] | PBM binding z-score [6] | PBM binding z-score [7] | PBM binding z-score [8] | PBM binding z-score [9] | PBM binding z-score [10] | PBM binding z-score [11] | PBM binding z-score [12] | PBM binding z-score [13] | PBM binding z-score [14] | PBM binding z-score [15] | PBM binding z-score [16] | PBM binding z-score [17] | PBM binding z-score [18] | PBM binding z-score [19] | PBM binding z-score [20] |
| --- | --- | --- | --- | --- | --- | --- | --- | --- | --- | --- | --- | --- | --- | --- | --- | --- | --- | --- | --- | --- |
| CTTACTGGGCCATCAGGTCATTGATATCAACGTT | 1.85 | 1.35 | 1.05 | 1.68 | 0.217 | 3.84 | 4.85 | 5.22 | 2.74 | 4.87 | 6.66 | 6.83 | 2.49 | 2.61 | 1.66 | 1.94 | 0.966 | 2.45 | 0.185 | 2.26 |
| TCTCGGAGGACACGAAAGCTCAGAGCTCGACATC | 0.278 | -0.178 | -0.494 | -0.291 | -1.33 | 0.0148 | 0.133 | 0.762 | 2.01 | 1.21 | 1.28 | 0.237 | -0.991 | -1.02 | -0.895 | -0.392 | -0.855 | -0.157 | -0.395 | 1.31 |
| ATATGTAGGTTACCTCCGGGTCATTCAGGCTATG | 2.86 | 5.14 | 1.84 | 3.15 | 0.804 | 4.5 | 5.68 | 4.82 | 2.2 | 4.09 | 7.18 | 6.7 | 1.67 | 1.41 | 1.74 | 3.67 | 1.8 | 3.75 | 0.561 | 2.51 |
| TCTTGTAGATCAATAGACGTTAAGAAAGTGCGCT | 0.594 | 0.28 | -0.214 | 0.165 | 0.106 | 0.212 | -0.0755 | 1.51 | 2.76 | 2.26 | 1.93 | 0.361 | 0.093 | 1.4 | -0.0841 | 0.0599 | -0.0185 | 0.0974 | 0.424 | -0.173 |
| GCGACTGGGGCAAAGCAGGTTACCATTAGGTTGG | 0.209 | -0.0636 | -0.502 | 0.31 | -0.906 | 1.4 | 1.11 | 1.39 | -0.263 | 0.675 | 4.83 | 3.63 | -0.282 | -0.886 | 0.27 | 0.143 | -0.296 | 0.139 | -0.535 | 0.975 |
| CTACCAAGGTGAACAAGGTCGTTGACTACTATTC | 1.83 | 1.79 | 0.0971 | 1.79 | -0.0485 | 2.65 | 1.41 | 1.68 | 0.448 | 0.985 | 2.76 | 2.84 | 0.603 | 0.324 | 0.75 | 2.98 | 2.72 | 2.61 | 0.269 | 2.29 |
| GCATATGGGTAATACAAGGTGAAAGTCCGATTGT | 0.428 | 1.27 | 0.16 | 0.226 | -0.552 | 1.46 | 0.928 | 1.03 | 0.412 | 0.777 | 3.34 | 2.47 | 0.702 | 0.516 | 0.3 | 0.344 | 0.0703 | 1.08 | 0.617 | 0.416 |
| GGAACGAGGGCATAGTTGATAGCATCTGTCGACG | 0.364 | 0.0828 | -0.66 | 0.126 | -0.441 | 2.33 | 3.64 | 5 | 2.9 | 4.54 | 2.46 | 2.41 | -0.0516 | -0.265 | 0.109 | 0.17 | -0.0429 | 0.19 | -0.571 | 1.39 |
| ATCTCTAGGTAACAAGTTCCGTGAAAGAGAGGAC | 0.25 | -0.0278 | 0.209 | 0.0127 | 0.506 | 0.431 | 0.903 | 1.28 | 0.68 | 1.07 | 3.05 | 2.66 | 0.253 | 1.32 | 0.831 | -0.111 | 0.636 | 0.015 | 0.906 | 0.274 |
| TCATATAGGTAAACAGGTGAAAGTACGTAAGTTA | 1.36 | 1.03 | 0.233 | 1.26 | 0.199 | 2.74 | 4.09 | 4.04 | 4.33 | 4.17 | 4.97 | 4.72 | 2.79 | 1.19 | 1.65 | 0.938 | 0.715 | 1.22 | 1.42 | 0.779 |
| GCTGCTAGGTCAACTGATGGGCAGCTAAAGCTCG | 3.7 | 2.69 | -0.419 | 1.48 | -0.413 | 3.25 | 2.39 | 3.09 | 0.29 | 1.62 | 4.79 | 4 | -0.683 | -0.478 | 0.434 | 1.1 | -0.949 | 1.93 | -0.663 | 4.1 |
| TATACAGGGTCAGAGGCCAGAGTACGAATGTCGA | 4.14 | 3.96 | 0.791 | 2.95 | 1.8 | 4.29 | 5.34 | 5.19 | 3.23 | 4.52 | 1.65 | 3.65 | 2.26 | 1.28 | 2.24 | 2.83 | 0.79 | 3.74 | 1.13 | 3.72 |
| GCTGGTTGGTCAGTAAAAGGTCACACACCGGTCG | 3.32 | 4.46 | 4.47 | 4.09 | 1.04 | 4.38 | 2.91 | 4.89 | 2.71 | 4.59 | 0.091 | 2.51 | 0.438 | 0.205 | 3.78 | 5.07 | 1.42 | 6.03 | 2.87 | 4.3 |
| GCTATGAGTTGAAAGGGCAACCGAATGATTCTCG | 1.13 | 1.19 | -0.0384 | 1.24 | -0.412 | 3.11 | 2.75 | 3.86 | 1.58 | 3.23 | 0.245 | 0.754 | 0.0157 | -0.588 | 0.982 | 1.62 | -0.0077 | 2.66 | 0.195 | 2.45 |
